Source: PubChem BioAssay AID1159580 (chemical genetic matrix, 2015)
About 2,000 (36%) of roughly 5,500 compounds were called active. About 18% were inconclusive and are not listed. Cut-off read from the data, not from the text of the source: active = normalized growth mostly below about 0.91 (no sharp cut-off); inconclusive = no clear call, values can overlap the other calls; inactive = mostly above about 0.92. The list shows a part of the results.

Assay: chemical genetic growth profiling, strain panel (AID 1159580);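 note: tested at 20 µM; growth read once vehicle control cultures reached saturation at 30 °C; 1 = growth at the plate median or of vehicle wells; lower values mean less growth of the strain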
Conditions: growth OD

Measured: normalized growth

CN[C@@H]1C(OC2[C@H](O[C@H]3[C@H](O)[C@@H](O)[C@H](N=C(N)N)[C@@H](O)[C@@H]3N=C(N)N)OC(C)[C@]2(O)CO)OC(CO)C(O)C1O (stereo partly drawn)
inactive: S. cerevisiae deletion strains, locus YKL009W, strain mrt4, active compounds read low 0.975 | S. cerevisiae deletion strains, locus YKL068W, active compounds read low 0.991 | S. cerevisiae deletion strains, locus YKL085W, strain MDH1 (second series), active compounds read low 1.01 | S. cerevisiae deletion strains, locus YKL085W, strain MDH1, active compounds read low 1.01 | S. cerevisiae deletion strains, locus YKL160W, strain elf1, active compounds read low 1 | S. cerevisiae deletion strains, locus YKL190W, strain CNB1, active compounds read low 0.998 | S. cerevisiae deletion strains, locus YKR001C, strain vps1, active compounds read low 0.981 | S. cerevisiae deletion strains, locus YKR026C, strain gcn3, active compounds read low 0.992 | S. cerevisiae deletion strains, locus YKR091W, strain srl3, active compounds read low 0.998 | S. cerevisiae deletion strains, locus YLL001W, strain dnm1, active compounds read low 0.995 | S. cerevisiae deletion strains, locus YLL026W, active compounds read low 0.998 | S. cerevisiae deletion strains, locus YLL041C, strain sdh2, active compounds read low 1.01 | S. cerevisiae deletion strains, locus YLR027C, strain aat2, active compounds read low 1 | S. cerevisiae deletion strains, locus YLR039C, strain RIC1, active compounds read low 1.01 | S. cerevisiae deletion strains, locus YLR058C, strain SHM2, active compounds read low 0.985 | S. cerevisiae deletion strains, locus YLR102C, strain apc9, active compounds read low 0.976 | S. cerevisiae deletion strains, locus YLR113W, strain HOG1, active compounds read low 1.06 | S. cerevisiae deletion strains, locus YLR221C, strain rsa3, active compounds read low 1.02 | S. cerevisiae deletion strains, locus YLR258W, strain gsy2, active compounds read low 1.01 | S. cerevisiae deletion strains, locus YLR262C, strain YPT6 (second series), active compounds read low 1 | S. cerevisiae deletion strains, locus YLR262C, strain YPT6, active compounds read low 1.01 | S. cerevisiae deletion strains, locus YLR268W, strain sec22, active compounds read low 0.985 | S. cerevisiae deletion strains, locus YLR320W, strain mms22, active compounds read low 1.03 | S. cerevisiae deletion strains, locus YLR330W, strain CHS5, active compounds read low 0.991 | S. cerevisiae deletion strains, locus YLR342W, strain FKS1 (second series), active compounds read low 1.04 | S. cerevisiae deletion strains, locus YLR342W, strain FKS1, active compounds read low 1 | S. cerevisiae deletion strains, locus YLR357W, strain rsc2, active compounds read low 0.962 | S. cerevisiae deletion strains, locus YLR370C, strain arc18, active compounds read low 1.01 | S. cerevisiae deletion strains, locus YLR371W, strain rom2, active compounds read low 0.973 | S. cerevisiae deletion strains, locus YLR384C, strain iki3, active compounds read low 0.997 | S. cerevisiae deletion strains, locus YLR418C, strain cdc73, active compounds read low 0.954 | S. cerevisiae deletion strains, locus YML016C, strain PPZ1, active compounds read low 0.993 | S. cerevisiae deletion strains, locus YML032C, strain rad52, active compounds read low 0.988 | S. cerevisiae deletion strains, locus YML120C, strain ndi1, active compounds read low 0.99 | S. cerevisiae deletion strains, locus YML124C, strain tub3, active compounds read low 0.972 | S. cerevisiae deletion strains, locus YMR058W, strain fet3, active compounds read low 1.01 | S. cerevisiae deletion strains, locus YMR078C, strain ctf18, active compounds read low 0.959 | S. cerevisiae deletion strains, locus YMR125W, strain sto1, active compounds read low 0.997 | S. cerevisiae deletion strains, locus YMR129W, active compounds read low 1 | S. cerevisiae deletion strains, locus YMR205C, strain PFK2, active compounds read low 0.995 | S. cerevisiae deletion strains, locus YMR223W, strain ubp8, active compounds read low 0.961 | S. cerevisiae deletion strains, locus YMR231W, strain pep5, active compounds read low 1.01 | S. cerevisiae deletion strains, locus YMR263W, strain SAP30, active compounds read low 0.979 | S. cerevisiae deletion strains, locus YMR307W, strain GAS1, active compounds read low 1.1 | S. cerevisiae deletion strains, locus YNL067W, strain RPL9B, active compounds read low 0.976 | S. cerevisiae deletion strains, locus YNL071W, strain lat1, active compounds read low 1.01 | S. cerevisiae deletion strains, locus YNL183C, strain NPR1, active compounds read low 0.99 | S. cerevisiae deletion strains, locus YNL209W, strain ssb2, active compounds read low 0.996 | S. cerevisiae deletion strains, locus YNL233W, strain BNI4, active compounds read low 0.976 | S. cerevisiae deletion strains, locus YNL248C, strain rpa49, active compounds read low 1.02 | S. cerevisiae deletion strains, locus YNL250W, strain rad50, active compounds read low 0.975 | S. cerevisiae deletion strains, locus YNL271C, strain bni1, active compounds read low 0.975 | S. cerevisiae deletion strains, locus YNL298W, strain CLA4, active compounds read low 0.977 | S. cerevisiae deletion strains, locus YNL307C, strain MCK1, active compounds read low 0.976 | S. cerevisiae deletion strains, locus YNL322C, strain KRE1 (second series), active compounds read low 0.993 | S. cerevisiae deletion strains, locus YNL322C, strain KRE1, active compounds read low 0.998 | S. cerevisiae deletion strains, locus YNR049C, strain mso1, active compounds read low 1 | S. cerevisiae deletion strains, locus YNR052C, strain pop2, active compounds read low 0.972 | S. cerevisiae deletion strains, locus YOL012C, strain htz1 1 | S. cerevisiae deletion strains, locus YOL147C, strain pex11, active compounds read low 0.982 | S. cerevisiae deletion strains, locus YOR001W, strain rrp6, active compounds read low 1 | S. cerevisiae deletion strains, locus YOR061W, strain CKA2, active compounds read low 0.991 | S. cerevisiae deletion strains, locus YOR069W, strain VPS5, active compounds read low 0.993 | S. cerevisiae deletion strains, locus YOR070C, strain gyp1, active compounds read low 1.01 | S. cerevisiae deletion strains, locus YOR080W, strain dia2, active compounds read low 0.996 | S. cerevisiae deletion strains, locus YOR083W, strain WHI5, active compounds read low 0.998 | S. cerevisiae deletion strains, locus YOR106W, strain vam3, active compounds read low 1.05 | S. cerevisiae deletion strains, locus YOR136W, strain idh2, active compounds read low 0.976 | S. cerevisiae deletion strains, locus YOR144C, strain elg1, active compounds read low 0.984 | S. cerevisiae deletion strains, locus YOR184W, strain ser1, active compounds read low 0.978 | S. cerevisiae deletion strains, locus YOR231W, strain MKK1, active compounds read low 1.04 | S. cerevisiae deletion strains, locus YOR265W, strain rbl2, active compounds read low 0.998 | S. cerevisiae deletion strains, locus YOR270C, strain vph1, active compounds read low 1.07 | S. cerevisiae deletion strains, locus YOR290C, strain snf2, active compounds read low 1.02 | S. cerevisiae deletion strains, locus YOR316C, strain cot1, active compounds read low 0.976 | S. cerevisiae deletion strains, locus YPL051W, strain arl3, active compounds read low 1.01 | S. cerevisiae deletion strains, locus YPL055C, strain LGE1, active compounds read low 1.01 | S. cerevisiae deletion strains, locus YPL078C, strain atp4, active compounds read low 1 | S. cerevisiae deletion strains, locus YPL106C, strain sse1, active compounds read low 1.02 | S. cerevisiae deletion strains, locus YPL240C, strain hsp82, active compounds read low 0.993 | S. cerevisiae deletion strains, locus YPL241C, strain CIN2, active compounds read low 0.998 | S. cerevisiae deletion strains, locus YPL256C, strain CLN2, active compounds read low 1.06 | S. cerevisiae deletion strains, locus YPR119W, strain clb2, active compounds read low 0.971 | S. cerevisiae deletion strains, locus YPR141C, strain kar3, active compounds read low 0.972 | S. cerevisiae deletion strains, locus YPR163C, strain tif3, active compounds read low 0.971 | S. cerevisiae deletion strains, locus YPR167C, strain met16, active compounds read low 0.97 | S. cerevisiae deletion strains, strain wtn01, active compounds read low 0.975 | S. cerevisiae strains, strain wild type, active compounds read low 0.999
